# Screens from PubChem BioAssay.
# This excerpt belongs to a sample that is enriched for hits.
# NRP1-CendR mod: modulators of CendR peptide binding to human neuropilin-1; FAM-RPARPAR peptide binding to NRP-1, fluorescence polarization; AID 602438; O14786; 360,000 compounds, 0.85% hits; inhibition, % at 25 µM;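 active = inhibition or corrected inhibition above about 18%, plus a signal ratio from 0.5 to 1.5, limit read from the data, passing the limit was not always enough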
# ERp5 inh: ERp5 (human) disulfide isomerase inhibition; Q15084; ERp5 insulin aggregation, absorbance 650 nm, 90 min; inhibition, % at 9.99 µM; 350,000 compounds, 0.05% hits;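 active = mean replicate inhibition above about 25%, with every replicate also reaching it, limit read from the data, passing the limit was not always enough; inconclusive = only one of those two criteria met; inactive = neither criterion met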
# PglD inh: blocks C. jejuni PglD acetyltransferase activity; AID 602405; inhibition, % at 12.5 µM; 360,000 compounds, 0.098% hits; purified PglD enzyme, DTNB colorimetric CoA detection; in the data active = inhibition above about 16%, passing the limit was not always enough; inconclusive = no clear call, values can overlap the other calls
# ARNT-TACC3 inh: disrupts binding between human ARNT and TACC3; 390,000 compounds, 0.66% hits; AID 623870; AlphaScreen His-ARNT PAS-B/GST-TACC3 binding, luminescence; TACC3 fragment carries E629A point mutation; Q9Y6A5; inhibition, % at 9.99 µM;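 active = mean inhibition of replicates at least 50% and at least half of replicates each reaching 50%; inconclusive = half or more replicates reach 50% but mean below 50%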
# PDI inh: PDI (human) enzyme inhibition. PDI insulin aggregation turbidity, A650, 90 min. AID 588391. inhibition, % at 10 µM. P07237. 350,000 compounds, 0.052% hits;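 active = mean inhibition across replicates of 30% or more, whatever share of single replicates reach that level; inconclusive = mean inhibition below 30% while every single replicate reaches 30%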
# ALR H2O2 inh: blocks human ALR sulfhydryl oxidase activity; 290,000 compounds, 3.8% hits; inhibition, % (concentration not given with the values); purified ALR, DTT oxidation, H2O2 HRP-luminol luminescence;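 active = mean replicate inhibition above about 79%, with every replicate also reaching it, limit read from the data; inconclusive = only one of the two criteria met; inactive = mean below limit and not every replicate reaching it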
# Numbers stand for hits; – = inactive; ? = inconclusive; · = no result shown.
SMILES,NRP1-CendR mod,ERp5 inh,PglD inh,ARNT-TACC3 inh,PDI inh,ALR H2O2 inh
C=CCOc1cccc(CNc2ccc3[nH]c(=O)[nH]c3c2)c1,–,–,–,–,–,99
CCC(=O)NC(c1cccs1)c1cc(Cl)c2cccnc2c1O (stereo unspecified),–,–,·,–,–,–
COc1cc2[nH]c3c(N4CCN(c5ccccn5)CC4)ncnc3c2cc1OC,–,·,–,–,–,99
Cc1ccc(C(=O)NCCSc2snnc2C)cc1,–,·,–,–,–,94
COC1=C(N)C(=O)c2nc(-c3nc(C(=O)O)c(C)c(-c4ccc(OC)c(OC)c4O)c3N)ccc2C1=O,·,·,–,65,·,·
CCC(=O)N(C)C[C@@H]1Oc2cc(C#CCC3CCCC3)ccc2S(=O)(=O)N([C@@H](C)CO)C[C@@H]1C,·,–,–,–,·,·
O=C(Nc1ccc2c(c1)[C@@H]1C[C@@H](CC(=O)N3CCc4ccccc4C3)O[C@H](CO)[C@@H]1O2)C1CCC1,·,–,–,–,·,·
Clc1ccc(-c2cnnc(-c3ccccn3)n2)cc1,–,–,–,60.6,–,–
O=C(C[C@H]1CC[C@H](NC(=O)c2ccncc2)[C@@H](CO)O1)NCc1ccncn1,·,–,·,·,·,·
O=C(CCc1ccccn1)N1CCCC(Nc2cccc(F)c2)C1 (stereo unspecified),–,–,–,·,–,–
Cc1ccc(S(=O)(=O)N[C@@H]2CC[C@@H](CC(=O)NC3CCCCC3)O[C@H]2CO)cc1,·,–,–,–,·,·
C[C@@H]1CN([C@H](C)CO)C(=O)c2cc(C3=CCCCC3)cnc2O[C@H]1CN(C)Cc1ccncc1,·,–,–,–,·,·
CCN(CC)c1ccc(NC(=S)NC(=O)c2cccs2)cc1,–,–,–,–,–,98.1
COc1ccccc1NC(C)C(=O)Nc1ccc(C(C)=O)cc1 (stereo unspecified),–,–,·,–,–,98.6
O=C(C[C@H]1CC[C@H](NC(=O)CCN2CCCCC2)[C@H](CO)O1)Nc1ccc(-c2ccccc2)cc1,·,–,–,–,·,·
CCC1CCC(N2CCN(c3cccc(OC)c3)CC2)CC1 (stereo unspecified),–,–,–,–,–,–
N#CCSc1nc2cc(C(=O)N3CCC(C(N)=O)CC3)ccc2c2nc3ccccc3n12,–,·,–,47,–,98
O=C(CSc1nc2[nH]ncc2c(=O)[nH]1)Nc1ccc(Cl)c(Cl)c1,–,–,·,–,–,–
O=C(N[C@@H]1CC[C@@H](CCNS(=O)(=O)c2ccccc2)O[C@H]1CO)c1cccc(F)c1,·,–,–,–,·,·
CC(=O)NC(c1cc(F)c2cccnc2c1O)C1CC1 (stereo unspecified),26,–,–,40,–,–
Cc1ccc2[nH]c3c(c2c1)CCc1cn[nH]c1-3,–,·,–,–,–,99
COc1ccc(/C=N/N=C2/CC(C)(C)Cc3n[nH]c(=O)cc32)cc1,50,–,–,–,–,–
O=C1c2cccnc2C(=O)N1CO,–,·,·,–,–,–
C/C(=N\Nc1cc(N2CCOCC2)ncn1)c1ccc(O)cc1,–,–,–,–,–,97
CC(C)(C)C(=O)COC(=O)c1cc(-c2ccncc2)nc2ccccc12,27.2,–,–,–,–,–
SMILES,NRP1-CendR mod,ERp5 inh,PglD inh,ARNT-TACC3 inh,PDI inh,ALR H2O2 inh
CCN(CC)c1ccc(NC(=O)CCCCC(=O)Nc2ccc(N(CC)CC)cc2)cc1,–,–,–,–,–,?
NNC(=O)c1[nH]c2ccc([N+](=O)[O-])cc2c1-c1ccccc1,24,–,–,–,–,–
C[C@H](CO)N1C[C@H](C)[C@H](CN(C)C(=O)Nc2ccc3c(c2)OCO3)Oc2ccc(NC(=O)Cc3cn(C)c4ccccc34)cc2CC1=O,·,–,–,–,·,·
C[C@@H]1CN([C@@H](C)CO)C(=O)c2cc(NC(=O)Nc3ccc(C(F)(F)F)cc3)ccc2O[C@@H](C)CCCCO[C@@H]1CN(C)Cc1ccc2c(c1)OCO2,·,–,–,–,·,·
C[C@@H]1CCCCO[C@@H](CN(C)C(=O)NC2CCCCC2)[C@H](C)CN([C@H](C)CO)C(=O)c2cc(NS(=O)(=O)c3cccs3)ccc2O1,·,–,–,–,·,·
C[C@@H]1CCCCO[C@H](CN(C)Cc2ccc(C(=O)O)cc2)[C@H](C)CN([C@@H](C)CO)C(=O)c2cc(NS(=O)(=O)c3cn(C)cn3)ccc2O1,·,·,–,–,·,·
Cc1cccc(N/N=C/c2ccc(O)c(O)c2O)c1,–,–,·,–,–,79
Cc1ccc(S(=O)(=O)CCSc2cccc(C(=O)Nc3ccccc3C(=O)O)c2)cc1,–,·,–,–,–,99
